The text below walks through data of ChEMBL document CHEMBL2218924, “A broad activity screen in support of a chemogenomic map for kinase signalling research and drug discovery” (Biochem J, 2013).

Assay [1] has as its target Serine/threonine-protein kinase PLK2 (Homo sapiens) (UniProt Q9NYY3). Conditions: at 1 µM.
Assay [2] shares this target. Conditions: at 10 µM.
Assay [3] deals with T1, Mitogen-activated protein kinase kinase kinase 7 (Homo sapiens) (UniProt O43318).
T1 sequence (whole entry): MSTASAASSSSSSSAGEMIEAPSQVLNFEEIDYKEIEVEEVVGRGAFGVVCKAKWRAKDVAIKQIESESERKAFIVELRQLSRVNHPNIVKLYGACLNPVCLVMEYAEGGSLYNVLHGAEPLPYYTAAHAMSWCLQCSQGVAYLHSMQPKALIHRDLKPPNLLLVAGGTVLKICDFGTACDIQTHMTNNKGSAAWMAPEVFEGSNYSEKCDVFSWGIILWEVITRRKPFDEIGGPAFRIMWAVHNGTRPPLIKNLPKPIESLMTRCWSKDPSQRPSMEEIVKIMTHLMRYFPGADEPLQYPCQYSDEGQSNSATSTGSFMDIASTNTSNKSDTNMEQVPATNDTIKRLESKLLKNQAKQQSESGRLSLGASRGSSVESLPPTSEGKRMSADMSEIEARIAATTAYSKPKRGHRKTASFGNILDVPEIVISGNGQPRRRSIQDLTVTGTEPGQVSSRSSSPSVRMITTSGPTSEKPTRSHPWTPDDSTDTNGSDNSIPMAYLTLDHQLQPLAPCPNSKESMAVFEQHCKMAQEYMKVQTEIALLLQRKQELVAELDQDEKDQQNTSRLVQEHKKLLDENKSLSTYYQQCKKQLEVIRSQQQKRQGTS
The settings on record: at 10 µM.

Assay [4] deals with T2, Serine/threonine-protein kinase TAO1 (Homo sapiens) (UniProt Q7L7X3).
T2 sequence (whole entry): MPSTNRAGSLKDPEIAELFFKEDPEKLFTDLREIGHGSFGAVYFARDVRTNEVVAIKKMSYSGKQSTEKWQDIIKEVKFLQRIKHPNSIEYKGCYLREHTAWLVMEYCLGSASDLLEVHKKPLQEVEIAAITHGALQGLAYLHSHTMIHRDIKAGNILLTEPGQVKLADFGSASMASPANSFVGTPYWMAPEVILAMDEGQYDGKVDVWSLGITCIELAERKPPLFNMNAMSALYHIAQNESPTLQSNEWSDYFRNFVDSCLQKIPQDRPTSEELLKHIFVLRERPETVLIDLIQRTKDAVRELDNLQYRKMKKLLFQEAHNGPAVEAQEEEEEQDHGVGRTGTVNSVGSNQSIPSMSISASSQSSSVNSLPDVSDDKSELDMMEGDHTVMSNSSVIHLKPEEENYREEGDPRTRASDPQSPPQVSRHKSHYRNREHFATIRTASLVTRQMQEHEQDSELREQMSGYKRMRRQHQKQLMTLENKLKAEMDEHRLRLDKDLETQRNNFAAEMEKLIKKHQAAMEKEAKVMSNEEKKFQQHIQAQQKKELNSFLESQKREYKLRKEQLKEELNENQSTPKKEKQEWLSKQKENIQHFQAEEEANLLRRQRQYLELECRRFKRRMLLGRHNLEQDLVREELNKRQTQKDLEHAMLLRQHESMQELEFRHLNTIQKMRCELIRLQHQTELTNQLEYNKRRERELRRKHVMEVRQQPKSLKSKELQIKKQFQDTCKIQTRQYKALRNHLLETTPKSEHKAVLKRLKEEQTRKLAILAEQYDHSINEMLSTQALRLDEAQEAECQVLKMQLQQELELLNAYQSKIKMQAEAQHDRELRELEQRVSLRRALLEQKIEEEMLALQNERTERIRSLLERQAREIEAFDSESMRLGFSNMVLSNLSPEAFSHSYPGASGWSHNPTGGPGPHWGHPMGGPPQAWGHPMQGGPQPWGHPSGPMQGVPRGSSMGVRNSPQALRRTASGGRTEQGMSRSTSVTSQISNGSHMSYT
The settings on record: at 1 µM.

For assay [5], the target named is T2, Serine/threonine-protein kinase TAO1 (Homo sapiens). Conditions: at 10 µM.
Assay [6] concerns the target T3, Serine/threonine-protein kinase TAO3 (Homo sapiens) (UniProt Q9H2K8).
T3 sequence (whole entry): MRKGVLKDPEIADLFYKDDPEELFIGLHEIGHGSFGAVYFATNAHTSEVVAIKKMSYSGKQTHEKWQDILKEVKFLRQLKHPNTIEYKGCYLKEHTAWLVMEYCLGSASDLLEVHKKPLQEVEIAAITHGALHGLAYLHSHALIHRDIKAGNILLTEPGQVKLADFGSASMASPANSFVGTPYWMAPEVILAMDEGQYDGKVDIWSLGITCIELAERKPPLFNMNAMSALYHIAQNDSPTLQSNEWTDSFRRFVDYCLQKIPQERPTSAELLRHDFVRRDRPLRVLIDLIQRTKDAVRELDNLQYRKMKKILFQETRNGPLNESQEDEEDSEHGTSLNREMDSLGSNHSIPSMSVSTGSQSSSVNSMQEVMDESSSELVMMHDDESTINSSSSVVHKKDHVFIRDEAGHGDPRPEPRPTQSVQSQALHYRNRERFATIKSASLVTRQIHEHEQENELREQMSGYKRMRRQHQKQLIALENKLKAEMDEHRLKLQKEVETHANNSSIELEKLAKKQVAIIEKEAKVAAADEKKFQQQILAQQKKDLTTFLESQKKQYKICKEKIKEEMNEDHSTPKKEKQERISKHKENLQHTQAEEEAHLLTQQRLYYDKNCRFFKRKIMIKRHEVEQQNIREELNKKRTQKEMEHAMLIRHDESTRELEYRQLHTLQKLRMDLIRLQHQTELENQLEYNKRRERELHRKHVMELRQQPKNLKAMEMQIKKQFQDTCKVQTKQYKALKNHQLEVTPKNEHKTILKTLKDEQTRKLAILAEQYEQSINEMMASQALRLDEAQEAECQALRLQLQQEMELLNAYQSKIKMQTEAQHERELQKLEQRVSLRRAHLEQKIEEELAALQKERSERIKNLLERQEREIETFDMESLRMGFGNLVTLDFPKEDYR
Conditions: at 1 µM.

Assay [7] concerns the target T3, Serine/threonine-protein kinase TAO3 (Homo sapiens). The settings on record: at 10 µM.
Assay [8] deals with T4, Serine/threonine-protein kinase TBK1 (Homo sapiens) (UniProt Q9UHD2).
T4 sequence (whole entry): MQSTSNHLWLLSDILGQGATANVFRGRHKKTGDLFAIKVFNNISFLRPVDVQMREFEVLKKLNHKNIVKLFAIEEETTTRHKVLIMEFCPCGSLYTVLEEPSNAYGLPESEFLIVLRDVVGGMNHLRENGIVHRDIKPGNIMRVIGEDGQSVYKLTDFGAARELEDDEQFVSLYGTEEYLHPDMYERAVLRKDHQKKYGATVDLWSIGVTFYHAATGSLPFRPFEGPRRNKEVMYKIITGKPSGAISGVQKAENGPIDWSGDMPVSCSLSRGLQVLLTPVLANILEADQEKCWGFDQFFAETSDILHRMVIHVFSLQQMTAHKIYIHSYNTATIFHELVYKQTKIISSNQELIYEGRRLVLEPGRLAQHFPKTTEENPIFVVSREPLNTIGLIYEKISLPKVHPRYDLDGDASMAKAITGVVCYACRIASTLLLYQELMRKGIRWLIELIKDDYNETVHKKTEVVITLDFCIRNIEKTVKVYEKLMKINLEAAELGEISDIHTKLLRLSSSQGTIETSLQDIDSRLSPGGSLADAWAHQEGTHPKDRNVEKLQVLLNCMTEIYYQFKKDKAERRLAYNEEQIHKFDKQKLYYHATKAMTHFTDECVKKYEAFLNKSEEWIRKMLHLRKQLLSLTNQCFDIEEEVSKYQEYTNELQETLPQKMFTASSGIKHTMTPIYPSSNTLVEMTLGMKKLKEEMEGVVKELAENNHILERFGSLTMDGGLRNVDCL
The settings on record: at 1 µM.

In assay [9] the target is T4, Serine/threonine-protein kinase TBK1 (Homo sapiens). Conditions: at 10 µM.
Assay [10] deals with T5, TGF-beta receptor type-1 (Homo sapiens) (UniProt P36897).
T5 sequence (whole entry): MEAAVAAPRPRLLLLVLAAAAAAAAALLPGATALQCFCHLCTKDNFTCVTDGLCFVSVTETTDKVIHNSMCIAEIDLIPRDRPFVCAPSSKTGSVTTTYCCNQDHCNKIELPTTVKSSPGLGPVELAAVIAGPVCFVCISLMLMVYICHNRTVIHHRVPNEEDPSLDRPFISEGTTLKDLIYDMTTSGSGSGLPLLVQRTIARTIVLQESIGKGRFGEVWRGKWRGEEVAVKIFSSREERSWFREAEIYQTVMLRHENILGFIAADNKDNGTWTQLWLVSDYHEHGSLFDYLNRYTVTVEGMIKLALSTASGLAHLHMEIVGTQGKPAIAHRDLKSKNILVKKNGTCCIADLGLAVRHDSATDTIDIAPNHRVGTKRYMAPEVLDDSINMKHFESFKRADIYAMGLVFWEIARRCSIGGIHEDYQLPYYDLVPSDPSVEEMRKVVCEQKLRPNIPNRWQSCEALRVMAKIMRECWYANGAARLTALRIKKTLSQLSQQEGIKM
The settings on record: at 1 µM.

For assay [11], the target named is T5, TGF-beta receptor type-1 (Homo sapiens). Conditions: at 10 µM.
In assay [12] the target is Serine/threonine-protein kinase 33 (Homo sapiens) (UniProt Q9BYT3). Conditions: at 1 µM.
Serine/threonine-protein kinase 33 (Homo sapiens), sequence (Q9BYT3 whole entry, looked up): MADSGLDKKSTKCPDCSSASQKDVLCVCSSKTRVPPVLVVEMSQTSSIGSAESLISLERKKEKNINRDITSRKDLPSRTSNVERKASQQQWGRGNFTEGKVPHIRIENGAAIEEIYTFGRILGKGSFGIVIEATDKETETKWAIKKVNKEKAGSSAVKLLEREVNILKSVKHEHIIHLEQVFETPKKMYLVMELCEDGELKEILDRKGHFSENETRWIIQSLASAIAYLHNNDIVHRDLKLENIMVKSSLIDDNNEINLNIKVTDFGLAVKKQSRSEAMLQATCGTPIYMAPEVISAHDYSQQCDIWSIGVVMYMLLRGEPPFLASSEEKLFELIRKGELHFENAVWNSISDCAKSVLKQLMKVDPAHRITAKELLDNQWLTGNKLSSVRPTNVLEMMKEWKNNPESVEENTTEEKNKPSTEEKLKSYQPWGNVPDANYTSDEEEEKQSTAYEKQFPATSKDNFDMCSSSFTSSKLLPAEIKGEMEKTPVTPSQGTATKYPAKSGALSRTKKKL
Assay [13] shares this target. The settings on record: at 10 µM.
The target in assay [14] is Tyrosine-protein kinase SYK (Homo sapiens) (UniProt P43405). The settings on record: at 1 µM.
The target is the same in assay [15]. Conditions: at 10 µM.
The target in assay [16] is Insulin-like growth factor 1 receptor (Homo sapiens) (UniProt P08069). Conditions: at 1 µM.
Insulin-like growth factor 1 receptor (Homo sapiens), sequence (P08069 31-736 limits assumed): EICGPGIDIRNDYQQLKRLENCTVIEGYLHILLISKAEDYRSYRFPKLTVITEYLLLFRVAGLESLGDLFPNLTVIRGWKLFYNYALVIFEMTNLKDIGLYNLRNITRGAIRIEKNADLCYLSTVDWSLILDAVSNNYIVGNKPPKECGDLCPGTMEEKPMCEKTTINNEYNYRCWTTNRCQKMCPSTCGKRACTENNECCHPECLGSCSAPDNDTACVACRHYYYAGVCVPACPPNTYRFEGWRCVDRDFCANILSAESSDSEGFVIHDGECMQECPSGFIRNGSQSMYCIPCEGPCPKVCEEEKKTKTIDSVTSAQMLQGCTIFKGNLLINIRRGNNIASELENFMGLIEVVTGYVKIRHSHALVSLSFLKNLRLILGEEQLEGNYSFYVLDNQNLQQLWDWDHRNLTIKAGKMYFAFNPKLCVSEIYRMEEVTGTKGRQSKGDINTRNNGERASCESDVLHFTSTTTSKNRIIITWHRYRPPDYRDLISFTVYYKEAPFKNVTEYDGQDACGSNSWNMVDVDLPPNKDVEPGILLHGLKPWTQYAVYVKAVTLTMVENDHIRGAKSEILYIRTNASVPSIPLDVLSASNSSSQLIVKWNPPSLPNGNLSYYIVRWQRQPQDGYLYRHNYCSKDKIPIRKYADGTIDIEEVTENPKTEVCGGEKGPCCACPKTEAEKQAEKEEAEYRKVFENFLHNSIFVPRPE
Insulin-like growth factor 1 receptor (Homo sapiens), sequence (P08069 741-1367 limits assumed): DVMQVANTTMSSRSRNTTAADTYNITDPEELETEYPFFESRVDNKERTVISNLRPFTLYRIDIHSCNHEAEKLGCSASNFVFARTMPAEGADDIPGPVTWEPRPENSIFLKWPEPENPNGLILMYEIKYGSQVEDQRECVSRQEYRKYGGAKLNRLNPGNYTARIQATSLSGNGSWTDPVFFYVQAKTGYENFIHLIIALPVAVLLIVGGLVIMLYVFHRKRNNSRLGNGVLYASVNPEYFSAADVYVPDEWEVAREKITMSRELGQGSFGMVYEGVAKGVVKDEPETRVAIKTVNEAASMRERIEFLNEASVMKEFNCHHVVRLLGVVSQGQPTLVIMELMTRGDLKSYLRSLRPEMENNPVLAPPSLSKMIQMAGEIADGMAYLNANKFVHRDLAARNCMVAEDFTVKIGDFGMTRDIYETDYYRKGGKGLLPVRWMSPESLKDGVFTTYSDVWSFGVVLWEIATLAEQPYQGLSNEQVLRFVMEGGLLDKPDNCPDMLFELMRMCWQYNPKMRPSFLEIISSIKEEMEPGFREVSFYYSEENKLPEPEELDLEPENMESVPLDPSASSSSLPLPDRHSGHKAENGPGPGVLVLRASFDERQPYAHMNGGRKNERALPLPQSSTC
For assay [17] the target is unchanged. Conditions: at 10 µM.
For assay [18], the target named is T1, Mitogen-activated protein kinase kinase kinase 7 (Homo sapiens). Conditions: at 1 µM.

SMILES strings stand for the structures.

Serine/threonine-protein kinase PLK2 (Homo sapiens), sequence (Q9NYY3 whole entry, looked up): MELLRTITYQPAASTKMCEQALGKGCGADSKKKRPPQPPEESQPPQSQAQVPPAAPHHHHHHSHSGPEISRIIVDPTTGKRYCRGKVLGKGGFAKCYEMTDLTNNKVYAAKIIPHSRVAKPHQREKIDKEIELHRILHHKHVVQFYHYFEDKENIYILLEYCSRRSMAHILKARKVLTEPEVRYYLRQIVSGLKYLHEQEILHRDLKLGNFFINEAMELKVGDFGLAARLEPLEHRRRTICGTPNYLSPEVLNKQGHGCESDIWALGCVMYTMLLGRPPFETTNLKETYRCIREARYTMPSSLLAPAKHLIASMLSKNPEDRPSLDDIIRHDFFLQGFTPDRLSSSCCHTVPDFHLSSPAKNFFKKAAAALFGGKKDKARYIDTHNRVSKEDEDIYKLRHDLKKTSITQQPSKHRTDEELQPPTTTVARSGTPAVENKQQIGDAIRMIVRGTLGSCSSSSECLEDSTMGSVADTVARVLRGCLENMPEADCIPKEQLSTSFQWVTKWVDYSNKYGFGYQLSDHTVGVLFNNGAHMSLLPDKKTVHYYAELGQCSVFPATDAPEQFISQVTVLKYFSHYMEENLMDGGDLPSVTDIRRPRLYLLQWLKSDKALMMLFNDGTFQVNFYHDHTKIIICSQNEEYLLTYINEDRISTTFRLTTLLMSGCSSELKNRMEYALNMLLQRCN

Turning to `N/C(=N\[N+](=O)[O-])N/N=C\c1ccc(-c2cccc([N+](=O)[O-])c2)o1`, the residual activity in [1] was found to be 99%; in assay [2], 98%; in assay [3], 89%; in [4], 91%; in assay [5], 88%; in assay [6] it was 96%. Also, the residual activity was found to be 93% in assay [7]; 94% in assay [8]; 72% in assay [9]; 98% in assay [10]; 98% in [11].
In the case of `CCc1nc(-c2ccc(OC)cc2)[nH]c1-c1ccncc1`, the residual activity in assay [12] was found to be 105%; in assay [13] it was 100%; in assay [1] it was 112%; in [2], 100%; in assay [14], 113%; in assay [15], 107%. The residual activity in assay [8] amounted to 108%; in assay [16] it was 104%; in [17], 107%.
As for `O=C1NC(=O)c2c1c1c3ccccc3n3c1c1c2c2ccccc2n1C1CCC3O1`, the residual activity turned out to be 90% in assay [14]; 80% in assay [15]; 88% in assay [18]; 89% in assay [3]; 75% in [4]; 69% in [5]. For the same compound, the residual activity in [6] turned out to be 96%; in [7] it was 94%; in assay [8], 54%; in [9], 62%.
